Source: PubChem (several laboratories)
H9c2 protect: myocardial damage modulation in H9c2 cells. H9c2 cardiomyocytes, H2O2 injury protection, ATPLite, 2 h. AID 588492. 360,000 tested, 0.63% active. protection from H2O2 cell death, % at 20 µM;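 active means compounds giving at least 50% protection of heart cells from peroxide-induced death in the single-dose screen, raw or plate-pattern-corrected value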;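 further: 0% = DMSO wells with peroxide and 100% = DMSO wells without peroxide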
ABHD5-PLIN5 inh: blocks binding of human ABHD5 to perilipin-5; Q00G26+Q8WTS1; Split G. princeps luciferase complementation, luminescence, 4 h; 360,000 tested, 0.78% active; inhibition, % at 4 µM; AID 602281;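 active means inhibition above the mean inhibition across every tested compound plus 3 SD, cut at about 22% in these data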;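 further: 0% = DMSO only wells and the 100% control is not disclosed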
sPLA2-III inh: Blocks human group III sPLA2 activity; Q9NZ20; QFRET BODIPY PC-A2 liposome hydrolysis, fluorescence; inhibition, % at 12.2 µM; 370,000 tested, 0.56% active; AID 743126;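 active means inhibition above mean plus 3 SD of compounds lying within the high and low control bounds, cut at about 19% in these data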;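 further: 0% = median of test compound wells and 100% = no enzyme DMSO wells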
Myeloid diff 2: compounds promoting myeloid differentiation | ER-HoxA9 myeloid progenitors, lysozyme-GFP differentiation, flow cytometry | 360,000 tested, 1% active | calls only at 10 µM;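 active means normalized GFP-positive differentiation at or above the plate's own cutoff, the solvent-only control mean plus 3 SD; inconclusive means no clear call, values can overlap the other calls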;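 further: cells exposed to compound for four days before flow analysis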
Rtt109 Vps75: inhibitors of Candida albicans Rtt109/Vps75 histone acetyltransferase; Q5AAJ8; purified Rtt109/Vps75, ThioGlo CoA-SH fluorescence, 4 h; inhibition, % at 34.9 µM; 330,000 tested, 0.16% active; AID 540336;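 active means inhibition of at least 50% in every replicate; inconclusive means best replicate reaches 50% inhibition but some replicates fall short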
Target sequence (Q5AAJ8 whole entry, looked up): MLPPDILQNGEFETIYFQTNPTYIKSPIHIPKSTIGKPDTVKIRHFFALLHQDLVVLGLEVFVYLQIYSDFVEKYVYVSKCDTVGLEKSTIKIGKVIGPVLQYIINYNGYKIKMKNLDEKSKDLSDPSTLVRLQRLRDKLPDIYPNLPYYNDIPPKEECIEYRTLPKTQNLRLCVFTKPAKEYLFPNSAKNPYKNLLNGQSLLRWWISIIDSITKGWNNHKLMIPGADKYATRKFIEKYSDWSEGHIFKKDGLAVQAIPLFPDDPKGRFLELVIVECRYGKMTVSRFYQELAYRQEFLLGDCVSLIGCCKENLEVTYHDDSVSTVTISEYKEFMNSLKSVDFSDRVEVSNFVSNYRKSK
DAGLB inhibitor: blocks human DAGLB lipase activity; Q8NCG7; HEK293T DAGLB membrane lysate, EnzChek fluorogenic substrate; inhibition, % at 5.17 µM; 340,000 tested, 0.059% active; AID 504411; in the data active means inhibition above about 34%;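 further: 0% = enzyme with vehicle and 100% = wells lacking enzyme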
Myeloid diff: promotes myeloid progenitor differentiation; shares compounds with Myeloid diff 2; ER-HoxA9 myeloid progenitors, GFP/Mac1 double-positive flow; calls only; 2,300 tested, 2% active;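 active means share of green or green-and-red cells above 9 and 9% in run 1 or 4 and 3% in run 2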
GFP autofluor: flagged as fluorescent in myeloid differentiation counter-screen | shares compounds with Myeloid diff 2 | ER-HoxA9 myeloid progenitors, no estrogen, GFP autofluorescence flow cytometry; vehicle wells 0%, positive control 100% | fluorescence response, % (no concentration beside the values) | 2,300 tested, 7.4% active;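 active means over 5% cells positive for green fluorescent reporter, or over 2% positive for both it and APC stain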;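 further: range taken on the double positive population between DMSO and positive control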
Numbers without * were called inactive; i = inactive; ? = inconclusive; / = no result shown; + = active, no number. Only some compounds are listed: those with a hit (about 2.9% of all), similar ones and a draw of the others.

SMILES	H9c2 protect	ABHD5-PLIN5 inh	sPLA2-III inh	Myeloid diff 2	Rtt109 Vps75	DAGLB inhibitor	Myeloid diff	GFP autofluor
CC1(C)O[C@@H]2[C@H](O1)[C@@H](COS(=O)(=O)O)O[C@H]2n1cc(Br)c(=O)[nH]c1=O	11.7	-3.0	0.2	+	1.1	0.5	i	0.0
Cc1cc(C)c2cc3c(N)c(C(=O)Nc4c(C)[nH]c(=O)[nH]c4=O)sc3nc2c1	6.1	5.0	1.0	+	-2.3	3.6	i	4.5
Cc1onc(-c2ccccc2)c1C(=O)Nc1nnc(N(C)Cc2ccccc2)s1	0.0	9.4	1.2	i	-3.0	2.9	/	/
CN1C(=CC=C2C=C(I)C(=O)C(I)=C2)C(C)(C)c2ccccc21	-14.2	0.7	9.6	i	2.1	6.5	/	/
COc1cccc(OC)c1OCC(O)CN1CCN(c2ccc(F)cc2)CC1 (stereo unspecified)	-4.4	-3.3	6.5	i	-6.2	-6.7	/	/
CC(C)C1C(=O)N(Cc2cn(CCC3OCCCO3)nn2)CCS(=O)(=O)N1Cc1ccc(-c2cccc(CO)c2)cc1 (stereo unspecified)	4.6	2.4	-10.2	i	/	0.2	i	1.3
O=[N+]([O-])c1cc(S(=O)(=O)NCCN2CCOCC2)ccc1Sc1nnnn1-c1ccccc1	-12.3	12.6	-10.0	i	-5.1	-4.2	/	/
NS(=O)(=O)c1ccc(NC(=S)NCc2ccccc2Cl)cc1	1.6	-0.4	-7.0	i	6.0	0.0	i	1.2
O=C(CNC(=O)c1ccco1)OCc1ccc(C(=O)Oc2ccccc2)cc1	21.2	3.6	-9.2	i	-6.7	-4.3	/	/
COc1ccc(C2CC(=O)Oc3cc4c(cc32)OCO4)cc1 (stereo unspecified)	11.2	4.2	-2.8	i	-1.0	-1.5	/	/
Cc1cc(Br)c(NC(=O)c2ccccc2[N+](=O)[O-])cc1C	-2.2	-1.7	4.3	i	/	-2.6	/	/
OC1CCNC(=S)N1c1ccccc1 (stereo unspecified)	7.3	-10.5	10.0	+	-12.0	-3.9	i	0.3
C1CCC2(CC1)C1=C(CCCC1)Nc1nnnn12	7.7	-0.5	-6.9	+	10.1	-0.5	i	0.3
CCS(=O)(=O)N1N=C(c2cccc(NS(C)(=O)=O)c2)CC1c1ccccc1 (stereo unspecified)	0.0	0.9	-14.2	+	3.7	0.8	i	97.4*
Cc1nc2nc(-c3ccccc3)[nH]n2c(=O)c1C	-4.9	-0.9	5.4	i	-7.5	2.2	i	0.5
COCCNC(=O)/C(C#N)=C/c1ccc(N2CCOCC2)o1	7.2	10.4	-13.1	i	10.4	-1.5	/	/
COc1cccc(-n2cc(CN(C)Cc3nc(Cc4cccc(F)c4)no3)cn2)c1	-5.5	2.5	-10.3	i	-3.9	-3.8	i	0.0
CC(/C=N/NC(=O)CSc1n[nH]c(=O)[nH]c1=O)=C\c1ccccc1	0.9	8.1	-3.2	i	22.9	0.8	i	0.0
N#CC(C#N)=Cc1cccn1-c1ccc(C(=O)O)cc1	0.6	10.2	-0.1	i	36.9	-1.1	/	/
Cc1cc2nc(/C(C#N)=C\c3ccc(-c4ccccc4C(=O)O)o3)[nH]c2cc1C	1.2	3.1	-2.4	i	-8.6	-6.9	i	3.0
C#CC(=O)N(c1ccc(OC)c(OC)c1)C(C(=O)NC1CCCC1)c1cccs1 (stereo unspecified)	-19.5	20.1	0.4	i	-9.2	-2.2	/	/
COc1cccc(/C(O)=C/c2nc3ccc(C(=O)NCCc4ccc(Cl)cc4)cc3[nH]c2=O)c1	28.5	4.5	-2.3	+	-11.4	1.1	i	0.0
CCn1c(COc2ccccc2)nnc1SCC(=O)C(C)(C)C	-5.6	8.1	-8.8	+	22.2	-4.4	i	0.0
CCN(CC)C(=O)CSc1nc2ccccc2c(=O)n1-c1cccc(OC)c1	8.9	3.9	0.4	i	-3.5	-0.2	/	/
